Assay outcomes deposited in PubChem by National Center for Advancing Translational Sciences (NCATS).
EPAC2 agonist: qHTS for Agonist of cAMP-regulated guanine nucleotide exchange factor 4 (EPAC2): primary screen | Rap guanine nucleotide exchange factor 4 (Homo sapiens), Q8WZA2 | Potency, µM (series often up to 154 µM), most hits filed as activators | EPAC2 activation, biochemical qHTS; response scale: 100% = 6.5 mM cAMP response | actives 0.079% (n = 360,000); note: nearly all actives have a fitted effect of over 50% in size
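Fluorescence exchange assay: 100 nM EPAC2 with 250 nM RAP1B-BODIPY-GDP and 50 uM GDP; compounds tested as a concentration-titration series (qHTS). Loss of Rap1-bound BODIPY-GDP fluorescence read at 480/540 nm; data normalized to 6.5 mM cAMP.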
TRPML1 inh: qHTS for Inhibitors of the Human Mucolipin Transient Receptor Potential 1 (TRPML1); Mucolipin-1 (Homo sapiens), Q9GZU1; activity change, negative = inhibition, % (no concentration beside the values); actives 0.02% (n = 390,000); TRPML1-inducible cells, Ca2+ dye fluorescence, FDSS; stronger effect = lower value; inhibition of EC80 agonist-evoked calcium signal; in the data active = activity change below about -50%; inconclusive = between about -30% and that limit;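 note: stimulus is agonist 54-4 at its EC80 concentration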
Target sequence (Q9GZU1 whole entry, looked up): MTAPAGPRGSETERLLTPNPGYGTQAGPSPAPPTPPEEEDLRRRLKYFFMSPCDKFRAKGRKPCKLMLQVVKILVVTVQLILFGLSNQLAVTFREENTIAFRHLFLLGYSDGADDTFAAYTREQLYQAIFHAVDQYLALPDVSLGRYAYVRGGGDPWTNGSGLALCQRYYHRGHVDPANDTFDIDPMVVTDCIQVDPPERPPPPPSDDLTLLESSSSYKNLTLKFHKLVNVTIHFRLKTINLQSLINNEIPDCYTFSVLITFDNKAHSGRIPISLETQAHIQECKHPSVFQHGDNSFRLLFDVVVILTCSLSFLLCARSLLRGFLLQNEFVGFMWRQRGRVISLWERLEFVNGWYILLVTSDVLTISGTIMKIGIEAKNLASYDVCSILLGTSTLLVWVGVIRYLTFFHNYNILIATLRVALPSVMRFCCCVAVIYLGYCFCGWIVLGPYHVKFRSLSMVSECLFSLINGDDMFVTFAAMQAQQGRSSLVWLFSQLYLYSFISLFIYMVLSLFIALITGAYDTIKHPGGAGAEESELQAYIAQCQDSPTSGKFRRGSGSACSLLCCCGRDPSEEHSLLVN
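Tet-induced TRPML1-DL cells loaded with Ca8 no-wash calcium dye were read kinetically on FDSS. Compound addition was followed by EC80 agonist 54-4 (4 uM final); inhibition was read over 110 s.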
EPAC2 antagonist: qHTS for Antagonist of cAMP-regulated guanine nucleotide exchange factor 2 (EPAC2): primary screen | EPAC2 GEF exchange of Rap1B-BODIPY-GDP, fluorescence | actives 0.18% (n = 360,000) | AID 720708, 2013 | Potency, µM (series often up to 114 µM), most hits filed as inhibitors | Rap guanine nucleotide exchange factor 4 (Homo sapiens), Q8WZA2; note: nearly all actives have a fitted effect of over 45% in size
EPAC1 antag: qHTS for Antagonist of cAMP-regulated guanine nucleotide exchange factor 3 (EPAC1): primary screen; actives 0.14% (n = 360,000); Rap guanine nucleotide exchange factor 3 (Homo sapiens), O95398; EPAC1 GEF assay, Rap1b-BODIPY-GDP exchange fluorescence; Potency, µM (highest dose often 115 µM), usual class: inhibitors; note: nearly all actives have a fitted effect of over 50% in size
EPAC1 ag: qHTS for Agonist of cAMP-regulated guanine nucleotide exchange factor 3 (EPAC1): primary screen; actives 0.073% (n = 360,000); Potency, µM (series often up to 154 µM), hits mostly activators; Rap guanine nucleotide exchange factor 3 (Homo sapiens), O95398; EPAC1 agonist qHTS, biochemical assay; response scale: 100% = response to 6.5 mM cAMP; note: nearly all actives have a fitted effect of over 60% in size
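Nucleotide exchange assay: 100 nM EPAC1 with 250 nM Rap1B loaded with BODIPY-GDP and 50 uM GDP, room temperature. Fluorescence (480/540 nm) read every 5 min for 30 min; signal change normalized to 6.5 mM cAMP as full agonist.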
TRPML1 ag: qHTS for Agonists of the Human Mucolipin Transient Receptor Potential 1 (TRPML1); TRPML1-expressing cells, Ca2+ dye fluorescence, FDSS; activation, % (no concentration beside the values); actives 0.12% (n = 410,000); AID 624414, 2012; in the data active = activation above about 50%; inconclusive = mostly about 30% to 49%
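Agonist activity was taken from a 110 s kinetic Ca2+ dye read on the FDSS after pinning compounds onto TRPML1-DL cells. The cells were seeded at 1,500/well with Tet inducer, incubated about 16 h, then dye-loaded at room temperature.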
Hits are given with their value; [ ] = dose if it differs, or a comment. Shown are actives, neighbours in structure and some others; about 0.4% of the full set was active somewhere. Unless noted, calls come from the whole dose curve; as a rule, active = well fitted curve in the direction sought with a large enough effect; inconclusive = small, poorly fitted or top-dose-only effect, or another doubt; inactive = no such curve, though single readings can be large; an effect the other way counts as inactive or inconclusive.

How did O=C(Nc1sc2c(c1C(=O)O)CCCC2)c1ccc(Cl)cc1 do in these assays?
EPAC2 agonist: inactive; TRPML1 inh: inactive; EPAC2 antagonist: inactive; EPAC1 antag: 28.2µM; EPAC1 ag: inactive; TRPML1 ag: inactive

How did Cc1ccc(/C=c2\sc3nc(-c4ccccc4Br)nn3c2=O)o1 do in these assays?
EPAC2 agonist: inactive; TRPML1 inh: inactive; EPAC2 antagonist: inactive; EPAC1 antag: inactive; EPAC1 ag: inactive; TRPML1 ag: inactive

Results for O=C(Nc1sc2c(c1C(=O)O)CCCCC2)c1ccccc1 ?
EPAC2 agonist: inactive; TRPML1 inh: inactive; EPAC2 antagonist: inactive; EPAC1 antag: inactive; EPAC1 ag: inactive; TRPML1 ag: inactive

Results for COc1ccc(-c2csc(NC(=O)c3ccccc3NS(=O)(=O)c3ccc(F)c(F)c3)n2)cc1 ?
EPAC2 agonist: inactive; TRPML1 inh: inactive; EPAC2 antagonist: 15.8µM; EPAC1 antag: 50.1µM; EPAC1 ag: inactive; TRPML1 ag: inactive

Results for COCCOC(=O)N1CCN(/[N+]([O-])=N/Oc2ccc([N+](=O)[O-])cc2[N+](=O)[O-])CC1 ?
TRPML1 inh: inactive; TRPML1 ag: inactive

What do the screens show for `CSc1ccc(CNC(=O)C2CCN(c3nnc(-n4cccc4CNc4ccc(C)cc4)s3)CC2)cc1`?
TRPML1 inh: inactive; TRPML1 ag: inactive

What do the screens show for `CN(C)c1ccc(C(=O)/C=C/c2ccc(Br)cc2)cc1`?
EPAC2 agonist: 100µM; TRPML1 inh: inactive; EPAC2 antagonist: inactive; EPAC1 antag: inactive; EPAC1 ag: inactive; TRPML1 ag: inactive

How did Cc1ccc(S(=O)(=O)Nc2nc(-c3ccccc3)cs2)cc1 do in these assays?
EPAC2 agonist: inactive; TRPML1 inh: inactive; EPAC2 antagonist: inactive; EPAC1 antag: inactive; EPAC1 ag: inactive; TRPML1 ag: inactive

What do the screens show for `O=C(c1ccccc1)c1ccc2nc(-c3ccco3)c(-c3ccco3)nc2c1`?
EPAC2 agonist: inactive; TRPML1 inh: inactive; EPAC2 antagonist: inactive; EPAC1 antag: 50µM; EPAC1 ag: inactive; TRPML1 ag: inactive

How did CC(C)OC1(c2ccccc2)OC(=O)c2ccccc21 (configuration not stated) do in these assays?
EPAC2 agonist: inactive; TRPML1 inh: inactive; EPAC2 antagonist: 35µM; EPAC1 antag: inactive; EPAC1 ag: inactive; TRPML1 ag: inactive

What do the screens show for `COc1cc2c3nnc(-c4ccc(F)cc4)c-3cn(Cc3ccc(C)cc3)c2cc1OC`?
EPAC2 agonist: inactive; TRPML1 inh: inactive; EPAC2 antagonist: inactive; EPAC1 antag: inactive; EPAC1 ag: inactive; TRPML1 ag: inactive

Results for Cc1cc(S(=O)(=O)Cc2noc(-c3c(C)noc3C)n2)c(C)cc1Cl ?
EPAC2 agonist: inactive; TRPML1 inh: inactive; EPAC2 antagonist: inactive; EPAC1 antag: inactive; EPAC1 ag: inactive; TRPML1 ag: 120

Results for CC(=O)N(C(C)=O)N1C(=O)c2cccc3c(N4CCOCC4)ccc(c23)C1=O ?
EPAC2 agonist: inactive; TRPML1 inh: inactive; EPAC2 antagonist: inactive; EPAC1 antag: inconclusive; EPAC1 ag: 112µM; TRPML1 ag: inactive

What do the screens show for `O=C1c2cccc3c(N4CCCCC4)ccc(c23)C(=O)N1c1ccccn1`?
EPAC2 agonist: inactive; TRPML1 inh: inactive; EPAC2 antagonist: inactive; EPAC1 antag: inactive; EPAC1 ag: inactive; TRPML1 ag: inactive

Results for O=C(COc1ccccc1C(=O)OCC(=O)N1CCOCC1)Nc1ccc(Br)cc1 ?
TRPML1 ag: inactive

How did Cc1ccc(S(=O)(=O)Nc2ccccc2C(=O)Nc2nc(-c3ccc(F)cc3)cs2)cc1 do in these assays?
EPAC2 agonist: inactive; TRPML1 inh: inactive; EPAC2 antagonist: inactive; EPAC1 antag: 79.4µM; EPAC1 ag: inactive; TRPML1 ag: inactive

Results for CCOc1ccc(/C=C/c2ccc3ccccc3[n+]2C)cc1OCC ?
TRPML1 ag: inactive

How did COc1cc2nc(N(C)C)nc(NC3CCN(C)CC3)c2cc1OC do in these assays?
TRPML1 ag: inactive

Results for COC(=O)c1c(C)cccc1C1CN=NC12Cc1ccccc1C2=O (configuration not stated) ?
EPAC2 agonist: inactive; TRPML1 inh: inactive; EPAC2 antagonist: inactive; EPAC1 antag: inactive; EPAC1 ag: inactive; TRPML1 ag: 112.9

How did Cc1ccc(O)c(CNc2ccc(S(=O)(=O)Nc3nccs3)cc2)c1 do in these assays?
EPAC2 agonist: inactive; TRPML1 inh: inactive; EPAC2 antagonist: 22µM; EPAC1 antag: inactive; EPAC1 ag: inactive; TRPML1 ag: inactive

How did Nc1ccc(N2CCCCC2)c2nonc12 do in these assays?
EPAC2 agonist: inactive; TRPML1 inh: inactive; EPAC2 antagonist: inconclusive; EPAC1 antag: 10µM; EPAC1 ag: inactive; TRPML1 ag: inactive

Results for O=C(Cc1ccc(Cl)cc1)Nc1cccc(C(=O)Nc2ccccc2C(=O)O)c1 ?
EPAC2 agonist: inactive; TRPML1 inh: inactive; EPAC2 antagonist: inactive; EPAC1 antag: 100µM; EPAC1 ag: inactive; TRPML1 ag: inactive

What do the screens show for `CCN(CC)c1ccc(/C=C/C(=O)c2cccnc2)cc1`?
EPAC2 agonist: inactive; TRPML1 inh: inactive; EPAC2 antagonist: inactive; EPAC1 antag: inactive; EPAC1 ag: inactive; TRPML1 ag: inactive

Results for CC(C)(C)n1ncc2c(=O)n(Cc3ccc([S+](=O)([O-])N4CCOCC4)cc3)cnc21 ?
TRPML1 inh: inactive; TRPML1 ag: inactive

What do the screens show for `CC(C)Cc1csc(NC(=O)c2ccc(Cl)cc2)c1C(=O)O`?
EPAC2 agonist: inactive; TRPML1 inh: inactive; EPAC2 antagonist: inactive; EPAC1 antag: 17.8µM; EPAC1 ag: inactive; TRPML1 ag: inactive

What do the screens show for `CCN(CCC#N)c1ccc(/C=C/c2ccnc3ccccc23)cc1`?
TRPML1 ag: inactive

How did CCCCCCN1C=CC=C/C1=C/C=C(C#N)C#N do in these assays?
EPAC2 agonist: inactive; TRPML1 inh: inactive; EPAC2 antagonist: inactive; EPAC1 antag: 89.1µM; EPAC1 ag: inactive; TRPML1 ag: inactive

How did N#CC(C(=O)NCc1ccccc1)c1nc2ccccc2nc1N1CCCC1 (configuration not stated) do in these assays?
EPAC2 agonist: 89µM; TRPML1 inh: inactive; EPAC2 antagonist: inactive; EPAC1 antag: inactive; EPAC1 ag: inactive; TRPML1 ag: inactive
